From the supplement of paper PMC10849652
Of roughly 8,800 targets only a part is listed; those with a hit were picked by preference. About 0.5% of all pairs of compound and target were hits.

compound: CN1CC[C@H](c2c(O)cc(O)c3c(=O)cc(-c4ccccc4Cl)oc23)[C@H](O)C1 [alvocidib]; test: log2 fold change, soluble protein after heating vs DMSO (PISA); higher = thermal stabilisation; K562 lysate, 10 uM; active = over 0.2 and 3.5 SD of the protein, either way, in both replicates (recomputed)
Method in brief: (§1)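 A 30 min treatment with 10 μM compound was applied to crude K562 extract at 1 mg/mL protein in PBS pH 7.4 with 1 mM MgCl2. Heating for 3 min spanned 48°C-58°C, after which aliquots were pooled, adjusted to 0.5% NP-40 at 4°C and spun at 21,000xg for 90 min. TMTpro 16plex LC-MS/MS of the supernatant, with channel sums equalised, gave values recorded as log-two fold change in thermal stability against solvent controls, from duplicates.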

Chain of UniProt P42167 (P42167 whole entry, looked up): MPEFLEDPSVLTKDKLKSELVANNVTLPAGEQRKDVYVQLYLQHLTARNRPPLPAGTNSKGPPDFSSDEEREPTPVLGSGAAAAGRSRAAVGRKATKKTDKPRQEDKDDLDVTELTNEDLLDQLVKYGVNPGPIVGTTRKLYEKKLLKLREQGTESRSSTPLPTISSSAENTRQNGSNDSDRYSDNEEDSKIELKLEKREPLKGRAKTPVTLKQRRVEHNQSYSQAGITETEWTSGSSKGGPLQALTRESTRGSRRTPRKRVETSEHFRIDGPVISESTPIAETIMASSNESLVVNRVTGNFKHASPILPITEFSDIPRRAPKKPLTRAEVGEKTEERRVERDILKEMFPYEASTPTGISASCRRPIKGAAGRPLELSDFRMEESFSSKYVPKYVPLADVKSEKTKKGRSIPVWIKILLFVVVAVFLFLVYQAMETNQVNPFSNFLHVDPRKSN
Chain of UniProt Q07157 (Q07157 whole entry, looked up): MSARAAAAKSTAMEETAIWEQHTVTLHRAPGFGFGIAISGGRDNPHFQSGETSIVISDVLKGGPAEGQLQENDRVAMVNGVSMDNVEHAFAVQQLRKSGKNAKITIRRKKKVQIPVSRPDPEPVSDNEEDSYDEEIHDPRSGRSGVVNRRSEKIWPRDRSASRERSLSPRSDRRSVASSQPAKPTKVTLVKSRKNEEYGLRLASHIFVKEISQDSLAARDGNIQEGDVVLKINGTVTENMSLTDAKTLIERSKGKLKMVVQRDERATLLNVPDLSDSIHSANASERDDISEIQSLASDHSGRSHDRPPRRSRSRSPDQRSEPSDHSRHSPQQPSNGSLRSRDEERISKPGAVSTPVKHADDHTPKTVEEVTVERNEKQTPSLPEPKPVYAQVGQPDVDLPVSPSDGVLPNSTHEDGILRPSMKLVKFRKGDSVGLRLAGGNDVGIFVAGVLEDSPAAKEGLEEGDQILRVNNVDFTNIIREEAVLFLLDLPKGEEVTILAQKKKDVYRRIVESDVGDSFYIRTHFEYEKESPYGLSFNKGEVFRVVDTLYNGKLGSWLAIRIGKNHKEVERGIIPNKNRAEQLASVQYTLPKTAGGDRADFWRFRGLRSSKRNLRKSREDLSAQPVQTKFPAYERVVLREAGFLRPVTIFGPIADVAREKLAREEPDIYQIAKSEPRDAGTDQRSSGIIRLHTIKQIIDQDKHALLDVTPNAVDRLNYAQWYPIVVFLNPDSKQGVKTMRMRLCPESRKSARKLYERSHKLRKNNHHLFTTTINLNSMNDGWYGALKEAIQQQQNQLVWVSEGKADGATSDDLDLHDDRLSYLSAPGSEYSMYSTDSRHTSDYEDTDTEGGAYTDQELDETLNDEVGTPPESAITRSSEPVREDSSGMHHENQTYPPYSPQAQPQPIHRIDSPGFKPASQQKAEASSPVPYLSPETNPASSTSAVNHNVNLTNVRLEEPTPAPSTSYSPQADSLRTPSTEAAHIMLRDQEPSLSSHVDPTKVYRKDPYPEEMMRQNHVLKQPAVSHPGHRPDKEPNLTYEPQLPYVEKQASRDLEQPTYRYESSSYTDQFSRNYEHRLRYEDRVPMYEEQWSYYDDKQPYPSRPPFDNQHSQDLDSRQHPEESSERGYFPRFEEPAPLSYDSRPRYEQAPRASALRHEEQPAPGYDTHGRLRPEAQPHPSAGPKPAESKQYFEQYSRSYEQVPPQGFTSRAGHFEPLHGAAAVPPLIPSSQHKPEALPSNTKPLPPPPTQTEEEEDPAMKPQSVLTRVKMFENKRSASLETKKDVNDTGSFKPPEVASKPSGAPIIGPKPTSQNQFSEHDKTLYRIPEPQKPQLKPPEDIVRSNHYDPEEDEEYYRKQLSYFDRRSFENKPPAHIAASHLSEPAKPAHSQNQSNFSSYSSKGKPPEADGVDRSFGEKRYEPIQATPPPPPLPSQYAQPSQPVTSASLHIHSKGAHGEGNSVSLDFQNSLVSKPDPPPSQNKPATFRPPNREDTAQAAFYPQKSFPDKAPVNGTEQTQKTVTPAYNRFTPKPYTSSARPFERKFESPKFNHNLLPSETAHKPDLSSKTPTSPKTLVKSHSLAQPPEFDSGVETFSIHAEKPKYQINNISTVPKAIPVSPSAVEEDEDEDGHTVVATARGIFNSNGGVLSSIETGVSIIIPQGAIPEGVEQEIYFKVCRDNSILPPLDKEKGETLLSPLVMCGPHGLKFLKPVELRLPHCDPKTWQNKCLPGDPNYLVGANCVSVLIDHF
Chain of UniProt Q5TEJ8 (Q5TEJ8 whole entry, looked up): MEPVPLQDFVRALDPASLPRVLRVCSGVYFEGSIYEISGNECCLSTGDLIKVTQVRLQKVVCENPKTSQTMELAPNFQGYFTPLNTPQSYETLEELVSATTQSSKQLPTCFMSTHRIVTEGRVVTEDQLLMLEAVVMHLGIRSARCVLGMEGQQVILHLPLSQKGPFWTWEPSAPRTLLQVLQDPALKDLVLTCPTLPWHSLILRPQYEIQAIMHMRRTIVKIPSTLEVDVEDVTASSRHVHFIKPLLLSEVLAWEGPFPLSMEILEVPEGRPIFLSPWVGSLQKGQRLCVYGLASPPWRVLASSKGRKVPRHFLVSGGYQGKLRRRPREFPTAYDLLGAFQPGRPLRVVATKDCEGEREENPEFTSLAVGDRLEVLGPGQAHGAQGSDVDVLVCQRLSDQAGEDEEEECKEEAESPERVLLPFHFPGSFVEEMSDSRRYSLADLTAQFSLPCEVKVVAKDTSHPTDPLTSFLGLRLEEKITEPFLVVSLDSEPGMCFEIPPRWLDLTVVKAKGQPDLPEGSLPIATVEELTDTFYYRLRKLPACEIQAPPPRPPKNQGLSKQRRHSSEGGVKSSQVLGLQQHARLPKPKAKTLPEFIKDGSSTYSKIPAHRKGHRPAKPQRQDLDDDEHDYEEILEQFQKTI
Chain of UniProt Q6NXR4 (Q6NXR4 whole entry, looked up): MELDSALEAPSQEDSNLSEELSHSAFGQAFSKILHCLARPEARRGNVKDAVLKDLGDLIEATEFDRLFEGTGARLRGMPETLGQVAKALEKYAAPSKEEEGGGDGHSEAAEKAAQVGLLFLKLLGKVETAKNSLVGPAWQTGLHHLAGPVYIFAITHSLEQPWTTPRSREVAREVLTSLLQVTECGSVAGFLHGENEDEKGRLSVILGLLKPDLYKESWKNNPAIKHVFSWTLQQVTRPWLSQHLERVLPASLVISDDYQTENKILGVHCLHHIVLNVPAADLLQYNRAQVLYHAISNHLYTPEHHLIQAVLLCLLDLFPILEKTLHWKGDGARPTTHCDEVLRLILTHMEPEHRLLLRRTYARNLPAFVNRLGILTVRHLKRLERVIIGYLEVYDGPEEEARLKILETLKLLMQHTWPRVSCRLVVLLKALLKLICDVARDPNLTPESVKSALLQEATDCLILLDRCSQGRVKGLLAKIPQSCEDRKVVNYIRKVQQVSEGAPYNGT
Chain of UniProt Q13595 (Q13595 whole entry, looked up): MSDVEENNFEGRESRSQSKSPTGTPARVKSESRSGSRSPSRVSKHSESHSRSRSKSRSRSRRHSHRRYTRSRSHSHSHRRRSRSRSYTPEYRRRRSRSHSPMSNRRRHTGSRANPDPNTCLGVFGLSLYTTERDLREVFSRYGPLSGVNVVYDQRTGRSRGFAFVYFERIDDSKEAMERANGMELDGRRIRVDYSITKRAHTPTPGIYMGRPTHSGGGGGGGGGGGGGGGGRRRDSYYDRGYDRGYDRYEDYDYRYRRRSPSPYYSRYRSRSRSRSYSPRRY
Chain of UniProt O95857 (O95857 whole entry, looked up): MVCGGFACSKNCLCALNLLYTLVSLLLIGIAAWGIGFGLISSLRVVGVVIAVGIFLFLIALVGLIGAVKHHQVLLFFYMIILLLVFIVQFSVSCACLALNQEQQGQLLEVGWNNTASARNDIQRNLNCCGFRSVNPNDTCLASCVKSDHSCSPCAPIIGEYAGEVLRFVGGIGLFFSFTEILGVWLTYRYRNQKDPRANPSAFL
Chain of UniProt Q14139 (Q14139 whole entry, looked up): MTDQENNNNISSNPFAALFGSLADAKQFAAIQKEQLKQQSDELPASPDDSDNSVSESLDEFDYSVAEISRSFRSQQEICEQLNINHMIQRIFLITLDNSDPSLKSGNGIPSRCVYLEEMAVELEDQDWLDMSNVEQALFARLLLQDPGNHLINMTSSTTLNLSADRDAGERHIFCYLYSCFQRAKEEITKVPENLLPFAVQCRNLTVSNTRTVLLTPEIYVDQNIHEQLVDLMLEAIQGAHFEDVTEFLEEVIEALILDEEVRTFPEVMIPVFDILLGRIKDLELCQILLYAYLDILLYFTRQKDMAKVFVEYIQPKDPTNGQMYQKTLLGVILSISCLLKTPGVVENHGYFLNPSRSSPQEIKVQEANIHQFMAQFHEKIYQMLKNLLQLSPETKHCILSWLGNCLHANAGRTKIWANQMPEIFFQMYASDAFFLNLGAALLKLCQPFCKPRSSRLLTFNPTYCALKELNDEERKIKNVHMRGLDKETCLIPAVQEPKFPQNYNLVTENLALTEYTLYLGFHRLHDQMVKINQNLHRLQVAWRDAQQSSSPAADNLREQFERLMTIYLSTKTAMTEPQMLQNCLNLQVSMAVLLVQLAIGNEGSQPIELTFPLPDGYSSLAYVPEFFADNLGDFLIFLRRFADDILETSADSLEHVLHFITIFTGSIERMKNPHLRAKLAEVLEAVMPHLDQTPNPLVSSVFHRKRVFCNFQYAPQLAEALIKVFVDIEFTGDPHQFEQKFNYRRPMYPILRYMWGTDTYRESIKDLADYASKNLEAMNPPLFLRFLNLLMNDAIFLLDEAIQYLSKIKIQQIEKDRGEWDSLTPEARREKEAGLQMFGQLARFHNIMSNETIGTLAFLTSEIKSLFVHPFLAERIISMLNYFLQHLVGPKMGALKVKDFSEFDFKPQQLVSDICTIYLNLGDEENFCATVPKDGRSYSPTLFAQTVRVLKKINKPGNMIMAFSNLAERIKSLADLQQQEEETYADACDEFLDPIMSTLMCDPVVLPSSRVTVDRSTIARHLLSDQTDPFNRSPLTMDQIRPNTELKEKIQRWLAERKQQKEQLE

log2 fold change, inactive:
TPP2 (UniProt Q5VZU9) -0.099
TUBGCP3 (UniProt Q96CW5) -0.003
TEX30 (UniProt Q5JUR7) -0.021
TPM1 isoform 4 (UniProt P09493) 0.017
TRAPPC9 isoform 2 (UniProt Q96Q05) -0.017
TUT4 (UniProt Q5TAX3) -0.022
TRIM33 (UniProt H0Y612) -0.081
TECR (UniProt Q9NZ01) 0.05
TP53RK (UniProt Q96S44) -0.012
THEMIS2 (UniProt Q5TEJ8) -0.036
TTC38 (UniProt Q5R3I4) 0.121
TPM4 (UniProt P67936) -0.016
TMOD1 (UniProt P28289) 0.017
TOX4 (UniProt O94842) -0.16
TMEM199 (UniProt Q8N511) -0.032
UBE4A isoform 2 (UniProt Q14139) 0
TMEM87B (UniProt Q96K49) 0.035
TMPO (UniProt P42167) -0.007
TTI2 (UniProt Q6NXR4) -0.006
TUBB3 (UniProt Q13509) -0.001
TUBB (UniProt P07437) 0.01
TLK1 isoform 2 (UniProt Q9UKI8) -0.05
TRA2A (UniProt Q13595) -0.007
TBL2 (UniProt Q9Y4P3) 0.018
UBR4 (UniProt Q5T4S7) 0.009
TPM4 isoform 2 (UniProt P67936) 0.062
TBL3 (UniProt Q12788) -0.019
TTF2 (UniProt Q9UNY4) -0.018
TJP1 isoform 2 (UniProt Q07157) -0.011
TRIM65 (UniProt Q6PJ69) -0.11
UBE3C (UniProt Q15386) 0
UBAP2 (UniProt Q5T6F2) -0.081
TUBA1B (UniProt P68363) -0.027
TSPAN13 (UniProt O95857) -0.26

compound: CN1CCc2c(c3ccccc3n2Cc2ccc(C(=O)NO)cc2)C1 [Tubastatin A]; test: as above
Method in brief: as §1

log2 fold change, inactive:
TPP2 (UniProt Q5VZU9) -0.121
TUBGCP3 (UniProt Q96CW5) -0.094
TEX30 (UniProt Q5JUR7) -0.066
TPM1 isoform 4 (UniProt P09493) 0.073
TRAPPC9 isoform 2 (UniProt Q96Q05) -0.128
TUT4 (UniProt Q5TAX3) -0.1
TRIM33 (UniProt H0Y612) -0.034
TECR (UniProt Q9NZ01) -0.015
TP53RK (UniProt Q96S44) 0.054
THEMIS2 (UniProt Q5TEJ8) -0.069
TTC38 (UniProt Q5R3I4) -0.013
TPM4 (UniProt P67936) 0.074
TMOD1 (UniProt P28289) -0.081
TOX4 (UniProt O94842) -0.006
TMEM199 (UniProt Q8N511) 0.097
UBE4A isoform 2 (UniProt Q14139) -0.087
TMEM87B (UniProt Q96K49) 0.044
TMPO (UniProt P42167) 0.018
TTI2 (UniProt Q6NXR4) -0.081
TUBB3 (UniProt Q13509) -0.081
TUBB (UniProt P07437) -0.035
TLK1 isoform 2 (UniProt Q9UKI8) -0.092
TRA2A (UniProt Q13595) -0.079
TBL2 (UniProt Q9Y4P3) -0.007
UBR4 (UniProt Q5T4S7) -0.06
TPM4 isoform 2 (UniProt P67936) 0.03
TBL3 (UniProt Q12788) -0.08
TTF2 (UniProt Q9UNY4) -0.055
TJP1 isoform 2 (UniProt Q07157) 0.047
TRIM65 (UniProt Q6PJ69) 0.025
UBE3C (UniProt Q15386) -0.084
UBAP2 (UniProt Q5T6F2) 0.026
TUBA1B (UniProt P68363) -0.056
TSPAN13 (UniProt O95857) 0.046

compound: CNC(=O)C1=CC=CC=C1NC2=NC(=NC=C2Cl)NC3=C(C=C(C=C3)N4CCOCC4)OC; test: as above
Method in brief: as §1

log2 fold change, inactive:
TPP2 (UniProt Q5VZU9) 0.092
TUBGCP3 (UniProt Q96CW5) 0.026
TEX30 (UniProt Q5JUR7) 0.066
TPM1 isoform 4 (UniProt P09493) -0.013
TRAPPC9 isoform 2 (UniProt Q96Q05) 0.002
TUT4 (UniProt Q5TAX3) -0.001
TRIM33 (UniProt H0Y612) 0.119
TECR (UniProt Q9NZ01) -0.046
TP53RK (UniProt Q96S44) -0.037
THEMIS2 (UniProt Q5TEJ8) 0.024
TTC38 (UniProt Q5R3I4) 0.004
TPM4 (UniProt P67936) -0.021
TMOD1 (UniProt P28289) 0.042
TOX4 (UniProt O94842) 0.027
TMEM199 (UniProt Q8N511) -0.035
UBE4A isoform 2 (UniProt Q14139) 0.029
TMEM87B (UniProt Q96K49) -0.035
TMPO (UniProt P42167) -0.034
TTI2 (UniProt Q6NXR4) 0.03
TUBB3 (UniProt Q13509) 0.006
TUBB (UniProt P07437) -0.001
TLK1 isoform 2 (UniProt Q9UKI8) 0.046
TRA2A (UniProt Q13595) -0.033
TBL2 (UniProt Q9Y4P3) 0.023
UBR4 (UniProt Q5T4S7) 0.006
TPM4 isoform 2 (UniProt P67936) -0.027
TBL3 (UniProt Q12788) 0.014
TTF2 (UniProt Q9UNY4) 0.05
TJP1 isoform 2 (UniProt Q07157) -0.02
TRIM65 (UniProt Q6PJ69) -0.044
UBE3C (UniProt Q15386) 0.023
UBAP2 (UniProt Q5T6F2) -0.026
TUBA1B (UniProt P68363) 0.019
TSPAN13 (UniProt O95857) -0.042
